# Calls of active or inactive are those of the source. How the source made its calls, unless noted: active means hit-call score of the fitted dose curve at least 0.9, where 1 is the maximum; inactive means score below 0.9.
# Assays:
# [1] = CCTE_Shafer_MEA_dev_per_burst_interspike_interval: CCTE's Neural Network Formation Assay for Burst Interspike Interval, Shafer Lab (AID 2284044);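 on AC50: potency for a decrease of within-burst interspike interval below DMSO level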
# Procedure, shortened: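 Readout is the average time between spikes inside single-electrode bursts, taken as a well mean across bursting electrodes. Cortical neurons from rat developed networks on MEA plates under continuous 12-day exposure; recordings on days 5, 7, 9 and 12 were integrated by trapezoidal AUC.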
# [2] = CCTE_Shafer_MEA_dev_burst_duration_mean: CCTE's Neural Network Formation Assay for Mean Burst Duration, Shafer Lab (AID 2284045);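 on AC50: curve fitted for loss meaning shorter burst duration than DMSO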
# Procedure, shortened: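 Rat cortical cultures, 1.5 x 10^5 cells/well with laminin drop; continuous dosing days 0–12, media plus treatment refreshed DIV 5, 9. AxIS adaptive spike detection; mean single-electrode burst duration, AUC over four recordings, negative direction vs DMSO.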
# [3] = CCTE_Shafer_MEA_dev_interburst_interval_mean: CCTE's Neural Network Formation Assay for Mean Interburst Interval, Shafer Lab (AID 2284046);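 further: well-mean interburst interval of bursting electrodes as AUC over four recording days; curve fitted for decrease in interburst interval relative to DMSO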
# Procedure, shortened: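 Recordings on days 5, 7, 9 and 12 give well-mean interburst interval across actively bursting electrodes, summarized as area under the curve. Cultures: rat cortical neurons, continuous exposure from day 0, compound renewed at feeds; decrease analyzed versus DMSO.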
# [4] = CCTE_Shafer_MEA_dev_inter_network_spike_interval_mean: CCTE's Neural Network Formation Assay for Mean Inter-network Spike Interval, Shafer Lab (AID 2284047)
# Procedure, shortened: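 Primary rat cortical neurons on 16-electrode MEA wells, exposed from plating day 0 through DIV 12, compound renewed at DIV 5 and 9 media changes. Mean interval between network-spike peaks recorded DIV 5, 7, 9, 12; collapsed as trapezoidal AUC, fitted downward versus DMSO.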
# [5] = CCTE_Shafer_MEA_dev_network_spike_number: CCTE's Neural Network Formation Assay for Number of Network Spikes, Shafer Lab (AID 2284048);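 on AC50: fit as a loss of signal meaning fewer network spikes than DMSO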
# Procedure, shortened: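 Rat cortical primary cultures on 48-well MEA (16 electrodes/well); continuous exposure DIV 0–12, full medium and treatment exchange DIV 5, 9. Readout: network spike count, AxIS adaptive detection, recordings DIV 5/7/9/12 collapsed to AUC; loss-of-signal fit, DMSO baseline.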
# [6] = CCTE_Shafer_MEA_dev_network_spike_peak: CCTE's Neural Network Formation Assay for Mean Number of Electrodes in Network Spike, Shafer Lab (AID 2284049);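 on AC50: fitted for loss of signal meaning fewer electrodes in network spikes than DMSO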
# Procedure, shortened: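 Network-spike peak electrode count from recordings on days 5, 7, 9 and 12 was combined as trapezoidal area under the curve. Rat cortical cultures were treated continuously from plating, with compound renewed at each feed (DIV 5, 9); fits versus DMSO.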
# [7] = CCTE_Shafer_MEA_dev_spike_duration_mean: CCTE's Neural Network Formation Assay for Mean Spike Duration, Shafer Lab (AID 2284051);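 further: mean network spike duration pooled as area under curve over DIV 5 to 12 recordings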;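 on AC50: potency for a decrease in mean network spike duration versus DMSO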
# Procedure, shortened: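 Primary rat cortical neurons on 16-electrode MEA wells (PEI-coated, laminin in plating drop), exposed from plating through DIV 12 with compound renewed at DIV 5 and 9. Mean network-spike duration recorded DIV 5, 7, 9, 12; trapezoidal AUC across days, DMSO baseline.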
# [8] = CCTE_Shafer_MEA_dev_network_spike_duration_std: CCTE's Neural Network Formation Assay for Standard Deviation of Network Spike Duration, Shafer Lab (AID 2284052);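 further: area under curve of spike duration SD across recording days 5 to 12; hits are decreases in network spike duration SD versus DMSO vehicle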
# Procedure, shortened: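 Primary rat cortical neurons on PEI-coated 16-electrode MEA wells, exposed from plating day 0 through day 12 with compound renewed at DIV 5 and 9. Network spike duration SD recorded on days 5, 7, 9, 12, collapsed as trapezoidal AUC; loss-of-signal fit versus DMSO.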
# [9] = CCTE_Shafer_MEA_dev_per_network_spike_spike_number_mean: CCTE's Neural Network Formation Assay for Mean Number of Spikes in a Network Spike, Shafer Lab (AID 2284053);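 on AC50: fitted as decrease in spikes per network spike relative to DMSO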
# Procedure, shortened: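 Primary rat cortical neurons on 48-well, 16-electrode MEA plates were exposed from plating to DIV 12, with dosing renewed on DIV 5 and 9. Spikes per network spike (0.05 s peak window) were recorded on DIV 5, 7, 9 and 12 and collapsed as trapezoidal AUC versus DMSO.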
# DIO2 (gene 1734) = test: CCTE_GLTED_hDIO2: CCTE's human Deiodinase 2 (DIO2) Inhibition Assay, Great Lakes Toxicology and Ecology Division (GLTED) Lab (AID 2284050; active means hit-call score of the fitted dose curve at least 0.9, where 1 is the maximum)
# Procedure, shortened: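 Readout: absorbance from Sandell-Kolthoff detection of free iodide released by human DIO2 during a 3 h incubation with chemical. Cell-free format, n=3; activity fitted relative to DMSO negative control.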
structure (smiles),measurement,setting,value
Cc1ccccc1OP(=O)(Oc1ccccc1C)Oc1ccccc1C,outcome,[1],inactive
same,outcome,[2],inactive
same,AC50,[3],15 µM (active)
same,outcome,[4],inactive
same,outcome,[5],inactive
same,AC50,[6],18.7 µM (active)
same,AC50,[7],21.4 µM (active)
same,outcome,[8],inactive
same,AC50,[9],20.3 µM (active)
FC(F)OCC(F)(F)C(F)(F)F,outcome,[1],inactive
same,outcome,[2],inactive
same,outcome,[3],inactive
same,outcome,[4],inactive
same,outcome,[5],inactive
same,outcome,[6],inactive
same,outcome,[7],inactive
same,outcome,[8],inactive
same,outcome,[9],inactive
N#CCC#N,AC50,DIO2 (gene 1734),48.8 µM (active)
CC(C)[C@@H](Nc1ccc(C(F)(F)F)cc1Cl)C(=O)OC(C#N)c1cccc(Oc2ccccc2)c1 (stereo partly specified),outcome,[1],inactive
same,outcome,[2],inactive
same,outcome,[3],inactive
same,outcome,[4],inactive
same,outcome,[5],inactive
same,AC50,[6],20.9 µM (active)
same,AC50,[7],25.8 µM (active)
same,outcome,[8],inactive
same,outcome,[9],inactive
CS(=O)(=O)c1ccc(C(=O)C2C(=O)CCCC2=O)c(Cl)c1COCC(F)(F)F,outcome,[1],inactive
same,outcome,[2],inactive
same,outcome,[3],inactive
same,outcome,[4],inactive
same,outcome,[5],inactive
same,outcome,[6],inactive
same,outcome,[7],inactive
same,outcome,[8],inactive
same,outcome,[9],inactive
CNC(=O)CSP(=O)(OC)OC,outcome,[1],inactive
same,outcome,[2],inactive
same,outcome,[3],inactive
same,outcome,[4],inactive
same,outcome,[5],inactive
same,outcome,[6],inactive
same,outcome,[7],inactive
same,outcome,[8],inactive
same,outcome,[9],inactive
OC(Cc1ccccc1Cl)(Cn1[nH]cnc1=S)C1(Cl)CC1 (stereo unspecified),AC50,[1],11.2 µM (active)
same,outcome,[2],inactive
same,AC50,[3],82.5 µM (active)
same,outcome,[4],inactive
same,AC50,[5],24.4 µM (active)
same,AC50,[6],50 µM (active)
same,AC50,[7],33.6 µM (active)
same,outcome,[8],inactive
same,AC50,[9],23.6 µM (active)
C=CC(F)(C(F)(F)F)C(F)(F)C(F)(F)F (stereo unspecified),outcome,[1],inactive
same,outcome,[2],inactive
same,outcome,[3],inactive
same,outcome,[4],inactive
same,outcome,[5],inactive
same,outcome,[6],inactive
same,outcome,[7],inactive
same,outcome,[8],inactive
same,outcome,[9],inactive
C=CCOC(F)(C(F)(F)F)C(F)(F)F,outcome,[1],inactive
same,outcome,[2],inactive
same,outcome,[3],inactive
same,outcome,[4],inactive
same,outcome,[5],inactive
same,AC50,[6],0.0255 µM (active)
same,outcome,[7],inactive
same,outcome,[8],inactive
same,outcome,[9],inactive
O=S(=O)(F)C(F)(F)C(F)(F)C(F)(F)C(F)(F)F,outcome,[1],inactive
same,outcome,[2],inactive
same,outcome,[3],inactive
same,outcome,[4],inactive
same,outcome,[5],inactive
same,outcome,[6],inactive
same,outcome,[7],inactive
same,outcome,[8],inactive
same,outcome,[9],inactive
O=[N+]([O-])c1ccc(Cl)c([N+](=O)[O-])c1,AC50,DIO2 (gene 1734),30.3 µM (active)
O=C1c2ccccc2C(=O)C1C(=O)C(c1ccccc1)c1ccc(Cl)cc1 (stereo unspecified),AC50,DIO2 (gene 1734),91.9 µM (active)
CCOCn1c(-c2ccc(Cl)cc2)c(C#N)c(Br)c1C(F)(F)F,AC50,[1],1.61 µM (active)
same,AC50,[2],2.71 µM (active)
same,AC50,[3],6.29 µM (active)
same,outcome,[4],inactive
same,AC50,[5],7.36 µM (active)
same,AC50,[6],8.42 µM (active)
same,AC50,[7],6.23 µM (active)
same,AC50,[8],1.64 µM (active)
same,AC50,[9],6.48 µM (active)
CC(=O)C(F)(F)C(F)(F)F,outcome,[1],inactive
same,outcome,[2],inactive
same,outcome,[3],inactive
same,outcome,[4],inactive
same,outcome,[5],inactive
same,outcome,[6],inactive
same,outcome,[7],inactive
same,outcome,[8],inactive
same,outcome,[9],inactive
NC(=O)c1ccc(N)nc1,AC50,[1],8.19 µM (active)
same,AC50,[2],8.66 µM (active)
same,AC50,[3],3.16 µM (active)
same,outcome,[4],inactive
same,AC50,[5],7.35 µM (active)
same,AC50,[6],4.53 µM (active)
same,AC50,[7],7.59 µM (active)
same,AC50,[8],7.69 µM (active)
same,AC50,[9],4.19 µM (active)
Cc1cc(C(F)(C(F)(F)F)C(F)(F)F)ccc1NC(=O)c1cccc(I)c1C(=O)NC(C)(C)CS(C)(=O)=O,outcome,[1],inactive
same,outcome,[2],inactive
same,AC50,[3],6.7 µM (active)
same,outcome,[4],inactive
same,outcome,[5],inactive
same,AC50,[6],18 µM (active)
same,AC50,[7],11.3 µM (active)
same,outcome,[8],inactive
same,AC50,[9],17.4 µM (active)
CC(F)(F)CC(F)(F)F,outcome,[1],inactive
same,outcome,[2],inactive
same,outcome,[3],inactive
same,outcome,[4],inactive
same,outcome,[5],inactive
same,outcome,[6],inactive
same,outcome,[7],inactive
same,outcome,[8],inactive
same,outcome,[9],inactive
CCCCCCCCCCCCc1cccc(S(=O)(=O)O)c1,AC50,DIO2 (gene 1734),90.4 µM (active)
CC(=Cc1ccccc1)[N+](=O)[O-],AC50,DIO2 (gene 1734),41.8 µM (active)
CC1(C)[C@H](C(=O)O[C@H](C#N)c2cccc(Oc3ccccc3)c2)[C@@H]1/C=C(\Cl)C(F)(F)F,outcome,[1],inactive
same,outcome,[2],inactive
same,outcome,[3],inactive
same,outcome,[4],inactive
same,AC50,[5],1.35 µM (active)
same,AC50,[6],8.95 µM (active)
same,AC50,[7],12.9 µM (active)
same,outcome,[8],inactive
same,AC50,[9],12.9 µM (active)
O=S1(=O)OC(c2cc(Br)c(O)c(Br)c2)(c2cc(Br)c(O)c(Br)c2)c2ccccc21,AC50,DIO2 (gene 1734),36.4 µM (active)
